The values that follow come from PubChem BioAssay (NCI).

The panel holds about 83,000 compounds, 20% with a hit somewhere; the sample as a whole holds those more often.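 Single-dose data. Exposure time 48 hours. Values below 10 considered active.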 Values without a mark were called inactive. Calls of active or inactive are those of the source.

This assay concerns RPMI-8226 leukemia. Description: NCI-60 one-dose screen, 48 h (100 = growth as untreated, 0 = no growth, -100 = all killed). The conditions noted are these: 10 µM unless noted.
For `O=C(NNc1cnccn1)c1nc2cc(F)ccc2n2cccc12`, the growth was 12%. The figure for `COc1cc(/C=C2\CN(S(=O)(=O)c3ccccc3)C/C(=C\c3cc(CN4CCCCC4)c(O)c(OC)c3)C2=O)cc(CN2CCCCC2)c1O` is -34.9% (active); for `COc1ccc(/C=C/C(c2cc(OC)c(OC)c(OC)c2)n2ccnc2)cc1O` (centres undefined) it is 15.1%. Turning to `C/C=C(/C)n1cnc2c(Nc3ccccn3)nc(Cl)nc21`, the growth was 98.2%. For the molecule `Oc1ccc(/C=C/c2ccc(O)cc2)cc1`, the growth was 12.8%.

Take `C#CCOc1cccc(-c2ncnc3cc(NC(=O)C=C)ccc23)c1`: the growth is 21.1%. As for `CCOC(=O)c1nn(CC(O)c2ccccc2)c(NC(=O)Nc2cccc(F)c2)c1C` (centres undefined), the growth was 96.6%. In the case of `O=C(N/N=C\c1ccccc1S(=O)(=O)O)N/N=C/c1ccccc1S(=O)(=O)O`, the growth is 94.6%. Then `CC[C@]12C=CCN3CC[C@@]4(c5ccc(OC)cc5N(C)[C@H]4[C@@](O)(C(=O)OC)[C@@H]1OC(=O)CCC[P+](c1ccccc1)(c1ccccc1)c1ccccc1)[C@@H]32`, with -12.6% (active). On to `CCCn1nc(C(=O)N(C)Cc2ccccc2)c2c1CCC(N1CCc3ccccc31)C2` (centres undefined), for which the growth was 90.8%. Consider `C=C1C(=O)O[C@H]2[C@H]1CC/C(COC(=O)/C=C\C(=O)NCc1ccc(Cn3c(=O)sn(CCCl)c3=O)cc1)=C\CC[C@@]1(C)O[C@@H]21`, for which the growth was 74.8%. As to `COC(=O)c1ccc(NC(=O)Nc2ccc(C(=O)OC)cc2)cc1`, the growth is 89.9%. With `O=C(O)c1cn(C2CC2)c2cc(N3CCN(C(=O)Nc4nc(-c5ccc(Br)cc5)cs4)CC3)c(F)cc2c1=O`, the growth is -9.26% (active). The figure for `NC(=O)c1c(NC(=O)c2cccc(C(F)(F)F)c2)sc2c1CCC(=O)C2` is -22.5% (active); for `CC1=C(C(=O)Nc2ccccc2)C(c2ccc3c(c2)OCO3)NC(=S)N1` (centres undefined) it is 109%.

In the case of `NS(=O)(=O)c1ccc(-c2cc(-c3nnc(SCC(=O)Nc4ccc(C(=O)/C=C/c5ccc(Cl)cc5)cc4)n3-c3ccccc3)c3ccccc3n2)cc1`, the growth was 10.7%. On to `COC(=O)c1cc(Br)ccc1O`, for which the growth was 94.5%. Take `C=C1C(=O)O[C@H]2[C@H]1CC/C(COC(=O)/C=C/C(=O)OC/C1=C/CC[C@@]3(C)O[C@H]3[C@H]3OC(=O)C(=C)[C@@H]3CC1)=C\CC[C@@]1(C)O[C@@H]21`: the growth was -15.2% (active). Consider `CNC1=CC(=O)c2c(C(=O)OC)c(C)[n+]([O-])c(C)c2C1=O`, for which the growth was 76.1%.

Consider `O=C(Nc1ncccc1OCc1ccccc1)NC1CCCCCC1`, for which the growth was 68.1%. In the case of `O=C1/C(=C\c2cccc3nccnc23)SC(=S)N1CCc1ccc(O)cc1`, the growth was 83%. On to `O=C1/C=C/[C@@H](O)[C@@H]2C[C@@H](O)C[C@H]2/C=C/CCC[C@@H](O)CCO1`, for which the growth is 126%. Regarding `Cc1ccc(CNc2c3ccccc3nc3ccccc23)cc1`, the growth was -11% (active). Take `Cc1ccnc(Nc2ccc([N+](=O)[O-])c(NCCN3CCOCC3)n2)c1`: the growth is 26.1%. Turning to `CSc1nn2c(-c3ccc4ccccc4c3)ccnc2c1C#N`, the growth was 24.1%. Turning to `COc1cc2nc3sc(C(=O)Nc4ccc(C(=O)OC(C)C)cc4)c(C(=O)Nc4ccc(Cl)cc4C)n3c(=O)c2cc1OC`, the growth was 52.7%.

Consider `COC(=O)/C=C1/SC(=Nc2ccc([N+](=O)[O-])cc2)N(CCc2c[nH]c3ccc(O)cc23)C1=O`, for which the growth is 8.49% (active). As for `O=S1(=O)C=C(c2ccccc2)C(c2ccccc2)=C1`, the growth is 4.61% (active). `O=C(O)COc1ccc(Cl)c(Cl)c1`: the growth is 101%. The figure for `O=C1/C(=C/c2ccccn2)NC(=S)N1c1ccccc1Cl` is 52.8%; for `CCS/C(Nc1ccccc1)=C(\C#N)C(=O)Nc1ccc(OC)cc1` it is 25.2%.

`COc1ccc(C(=O)N2c3ccccc3Sc3ccccc32)c(C(F)(F)F)c1`: the growth was 14.2%.

For `Cc1ccc(-c2csc(NC(=O)c3ccccc3CN3C(=O)c4ccccc4C3=O)n2)cc1`, the growth is 94.8%. Take `CNC(=O)c1cc(Oc2cccc3nc(NC(=O)Nc4cc(C(F)(F)F)ccc4Cl)ccc23)ccn1`: the growth was 78.8%.
